Laboratory results as given in PubChem BioAssay AID2132 (NMMLSC, 2009).
Unmarked numbers belong to inactive results.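 How the source made its calls: active means inhibition above 20%; inactive means the rest.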 Peptide text beside a SMILES is read from it. * marks the point of attachment. Cbz = O=C(OCc1ccccc1)*

Experiment: yeast 26S proteasome protease site inhibitors – biochemical, fluorogenic peptides, secondary, counter-screen for 26S proteasome disassembly project (AID 2132)
Details: fluorogenic peptide cleavage rate, with Ac-RLR-amc, at 100 µM, active compounds read high

| SMILES | inhibition [%] |
| --- | --- |
| CC(=O)N1C(=O)C(=C2C=C(C)OC(C)=C2)c2ccccc21 | 20 |
| CC(C)C[C@@H](C=O)NC(=O)[C@H](CC(C)C)NC(=O)[C@H](CC(C)C)NC(=O)OCc1ccccc1 (Cbz-Leu-Leu-Leu-aldehyde) | 5 |
